Source: PubChem BioAssay
G9a block – qHTS Assay for Inhibitors of Histone Lysine Methyltransferase G9a. Potency, µM (highest dose often 102 µM), for the others: top-dose activity, negative = inhibition, hits mostly inhibitors. G9a H3K9 monomethylation, AlphaScreen, 2 h. Histone-lysine N-methyltransferase EHMT2 (Homo sapiens), Q96KQ7. hit rate 8.8% among 350,000; note: potency is the fitted concentration of half-maximal effect; % is set by controls: 0 for no effect and ±100 for the full control effect; nearly all actives have a fitted effect of over 75% in size
Target sequence (Q96KQ7 913-1193 limits assumed): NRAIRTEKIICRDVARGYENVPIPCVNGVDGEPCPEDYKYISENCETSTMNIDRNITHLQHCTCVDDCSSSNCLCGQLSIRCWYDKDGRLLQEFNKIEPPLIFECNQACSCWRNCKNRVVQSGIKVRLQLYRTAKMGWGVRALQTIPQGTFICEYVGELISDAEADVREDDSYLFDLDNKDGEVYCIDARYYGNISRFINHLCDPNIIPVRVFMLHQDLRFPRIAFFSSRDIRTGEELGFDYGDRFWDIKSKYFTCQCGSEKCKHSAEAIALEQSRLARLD
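G9a (20 nM) was preincubated 15 min with compound, then reacted 2 h at room temperature with 500 nM biotin-H3K9 peptide and 20 µM SAM. Monomethyl-H3K9 detected by AlphaScreen using anti-H3K9me1 antibody.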
JMJD2A Tudor inh – qHTS Assay for Inhibitors of JMJD2A-Tudor Domain. Lysine-specific demethylase 4A (Homo sapiens), O75164. AlphaScreen JMJD2A-Tudor / H3K4me3 peptide binding. AID 504339, 2011. Potency, µM (top dose mostly 114 µM), for the others: at the highest dose activity change, negative = inhibition, most hits filed as inhibitors. hit rate 4.4% among 390,000; note: potency is the fitted concentration of half-maximal effect; % is set by controls: 0 for no effect and ±100 for the full control effect; nearly all actives have a fitted effect of over 50% in size
PLK1 PBD block – qHTS for Inhibitors of PLK1-PDB (polo-like kinase 1 - polo-box domain): Primary Screen. Plk1 PBD binding of FITC phosphopeptide, fluorescence polarization. Potency, µM, for the others: max response, negative = inhibition, hits mostly inhibitors. hit rate 2.8% among 360,000. Serine/threonine-protein kinase PLK1 (Homo sapiens), P53350. AID 720504, 2013; note: potency is the fitted concentration of half-maximal effect; series mostly up to about 57 µM; % is set by controls: 0 for no effect and ±100 for the full control effect; nearly all actives have a fitted effect of over 65% in size
HP1b binding inh – HTS for Inhibitors of HP1-beta Chromodomain Interactions with Methylated Histone Tails | Chromobox protein homolog 1 (Homo sapiens), P83916 | AlphaScreen HP1-beta / biotin-H3K9me3 peptide binding | Potency, µM (titrated, usually from 114 µM), inactives show top-dose activity change, negative = inhibition, usual class: inhibitors | hit rate 0.56% among 390,000 | AID 540317, 2011; note: potency is the fitted concentration of half-maximal effect; nearly all actives have a fitted effect of over 70% in size
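AlphaScreen: HP1-beta (50 nM) preformed 30 min with biotin-H3(1-18)K9me3 peptide (50 nM) in PBS pH 7.4, 0.01% Tween-20. Compound added for 30 min at RT, then streptavidin donor/nickel chelate acceptor beads (10 ug/mL) for 30 min.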
PI5P4Ka inh – qHTS for Inhibitors of phosphatidylinositol 5-phosphate 4-kinase (PI5P4K). Phosphatidylinositol 5-phosphate 4-kinase type-2 alpha (Homo sapiens), P48426. PI5P4Kalpha enzyme, ADP-Glo luminescence, 60 min; stronger effect = lower value. max response, %. hit rate 1.2% among 330,000. AID 652105, 2013; active = max response of -50% or lower; inconclusive = between -30% and -50%; inactive = -30% or higher; note: value at the top dose of about 77 µM; % is set by controls: 0 for no effect and ±100 for the full control effect
Target sequence (P48426 whole entry, looked up): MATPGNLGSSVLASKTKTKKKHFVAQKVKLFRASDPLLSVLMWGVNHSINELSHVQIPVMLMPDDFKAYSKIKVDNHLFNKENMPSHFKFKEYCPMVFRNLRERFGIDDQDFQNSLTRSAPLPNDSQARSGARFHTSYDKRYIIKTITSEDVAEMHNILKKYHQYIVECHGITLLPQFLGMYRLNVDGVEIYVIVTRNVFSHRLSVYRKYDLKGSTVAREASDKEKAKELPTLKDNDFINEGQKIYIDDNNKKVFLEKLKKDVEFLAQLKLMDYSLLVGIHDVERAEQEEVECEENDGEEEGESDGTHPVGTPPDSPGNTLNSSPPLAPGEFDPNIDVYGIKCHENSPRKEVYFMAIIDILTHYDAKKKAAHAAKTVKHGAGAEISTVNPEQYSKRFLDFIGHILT
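Enzyme plus substrate dispensed, test compounds pinned in, then ATP (5 microM final) added. After 60 min at RT, ADP-Glo reagent 1 for 45 min and reagent 2 for 30 min preceded luminescence imaging.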
BAZ2B inh – qHTS Assay for Inhibitors of BAZ2B | Bromodomain adjacent to zinc finger domain protein 2B (Homo sapiens), Q9UIF8 | AlphaScreen BAZ2B-H3K14Ac peptide displacement | Potency, µM (highest dose often 114 µM), inactives show at the top dose activity change, negative = inhibition, actives largely listed as inhibitors | hit rate 4.4% among 360,000 | AID 504333, 2011; note: potency is the fitted concentration of half-maximal effect; % is set by controls: 0 for no effect and ±100 for the full control effect; nearly all actives have a fitted effect of over 60% in size
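In this displacement format the biotinylated H3(5-23) peptide acetylated at Lys14 serves as ligand at 50 nM, with BAZ2B at 50 nM in PBS pH 7.4 containing 0.01% Tween-20. Donor and acceptor beads are 10 ug/mL final.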
* hit, by the source's call; ? = inconclusive; nt = no result given; [ ] = dose if it differs, or a comment. A selection: hits, their analogues and other compounds. The true share with any hit is near 12%. Unless noted, calls come from the whole dose curve; as a rule, active = well fitted curve in the direction sought with a large enough effect; inconclusive = small, poorly fitted or top-dose-only effect, or another doubt; inactive = no such curve, though single readings can be large; an effect the other way counts as inactive or inconclusive.

SMILES	G9a block	JMJD2A Tudor inh	PLK1 PBD block	HP1b binding inh	PI5P4Ka inh	BAZ2B inh
Cc1ccc(C(=O)Nc2nc(-c3cccnc3)cs2)o1	?	-27.1%	?	-23.2%	?	?
CCCCCCCCCCCCCCC[C@@H](O)[C@H](CO)NC(=O)CCCCCCC	29.6%[59 µM]	nt	nt	nt	nt	nt
O=C(O)c1ccc2c(=O)[nH]c(CN3CCOCC3)nc2c1	?	35.5µM*	-4.1%	14.2%	?	?
O=CN1CCN(S(=O)(=O)c2ccc(S(=O)(=O)NC3CCCCC3)cc2)CC1	44.7µM*	-0.7%	-4.4%	5.6%	-1.1	7.3%
O=C1CN(c2nc(-c3cccnc3)nc3scc(-c4ccccc4)c23)CCN1	39.8µM*	1.4%	2.6%	35.9%	5.8	-28.9%
c1ccc2c(c1)nc(NC1CCCCC1)c1nncn12	44.7µM*	-12.1%	2.7%	23.9%	-1.7	-3.2%
CCn1c(=O)cc(OCC(=O)N(C)c2ccc(OC)cc2)c2ccccc21	-12.8%[59 µM]	-10.1%	nt	16.4%	nt	89.1µM*
COc1ccc(-c2nn3c(-c4ccc(F)cc4)nnc3s2)cc1	44.7µM*	-7.9%[57.1 µM]	-14.2%	-4.8%	-1.5	-13.9%
O=[N+]([O-])C(=C1SCCS1)C(=C(Cl)Cl)N1CCCCC1	6.31µM*	35.5µM*	0.1%	25.1µM*	12.1	7.94µM*
O=C(CN(c1ccccc1)S(=O)(=O)c1ccccc1)NCCSCc1ccco1	?	56.2µM*	-10.4%	-16.3%	?	50.1µM*
Cc1nnc(NCc2ccc(F)cc2)c2c1nnn2Cc1ccccc1Cl	-2.9%[59 µM]	-7.9%	nt	39.3%	nt	3.2%
CN(CCCC(=O)NCCc1ccccc1)S(=O)(=O)c1ccc([N+](=O)[O-])cc1	42.3%	-32.9%	-8.0%	21.7%	7.3	-17.6%
CN1CCN(c2ncnc3ccc(-c4cccc(NS(C)(=O)=O)c4)cc23)CC1	-0.4%[0.501 µM]	nt	nt	nt	nt	nt
COc1ccc(-c2nnc(SCC(=O)Nc3cccc(C(F)(F)F)c3)nc2-c2ccc(OC)cc2)cc1	41.2%[59 µM]	?	nt	16.0%	nt	8.1%
Cc1[nH][nH]c(=O)c1C(c1ccc(-c2ccc(C(=O)O)cc2)o1)c1c(C)[nH][nH]c1=O	3.55µM*	-32.0%	23.8µM*	?	?	56.2µM*
O=C(NC1=C(NC2CCS(=O)(=O)C2)C(=O)c2ccccc2C1=O)c1ccccc1 (centres undefined)	3.55µM*	?	-24.8%	1.0%	?	?
CCc1cc(C(=O)NNC(=O)CCN2CCN(c3ccccc3)CC2)sc1C	39.8µM*	-27.2%	-0.7%	14.4%	2.6	?
CC1CCCN(S(=O)(=O)c2cccc3nonc23)C1 (centres undefined)	18.0%	-15.2%	-2.3%	35.9%	5.1	-16.8%
CCNc1ccc(S(=O)(=O)N(C)C)cc1NCC(=O)Nc1ccc(F)c(Cl)c1	50.1µM*	?	-4.3%	?	6.4	?
O=C(O/N=C1/CCCc2occc21)c1ccc(F)cc1	-11.2%	?	11.9µM*	2.8%	-58.2*	-14.1%
CCn1c(=O)c2c3c(sc2n2c(=S)[nH]nc12)CCC3	3.16µM*	7.94µM*	-13.4%	3.7%	-8.4	7.5%
COc1ccc(CCNC(=O)CSc2nnc(-c3ccco3)c(-c3ccco3)n2)cc1OC	8.91µM*	nt	nt	nt	nt	44.7µM*
COc1ccc2sc(-c3ccc(N(C)C)cc3)c(C#CCCO)c2c1	-0.8%[0.501 µM]	-57.3%	-3.7%	-9.7%	75.7	?
O=C1CCCC(O)=C1N=Nc1ccc2c(c1)OCO2	19.0%[59 µM]	?	-4.7%	-30.0%	-14.8	?
Cc1nn(S(=O)(=O)c2ccc(Cl)cc2)c(C)c1S(=O)(=O)N1CCOCC1	?	?	-18.0%	7.1%	-12.5	-7.8%
SMILES	G9a block	JMJD2A Tudor inh	PLK1 PBD block	HP1b binding inh	PI5P4Ka inh	BAZ2B inh
CCN1CCCC1CNCC(O)COc1ccc(C(C)(C)C)cc1C (centres undefined)	?	1.58µM*	?	7.5%	-21.3	?
COc1cccc2cc(C(=O)N3CCC(C)CC3)c(=O)oc12	50.1µM*	-9.2%	-24.1%	47.6%	-2.4	-4.8%
O=c1[nH]c(CN2CCN(c3ccccc3O)CC2)nc2ccccc12	?	8.91µM*	0.6%	9.4%	-7.4	-8.2%
O=C(OCC(=O)N1CCC(Cc2ccccc2)CC1)c1cc(Cl)ccc1O	8.5%[0.501 µM]	8.3%	-12.5%	52.6%	0.0	7.9%
CCOC(=O)CCC(=O)NNC(=O)c1ccc(NC(=O)c2ccccc2)cc1	nt	?	29.9µM*	15.0%	-26.9	1.6%
CN(c1ccccc1)S(=O)(=O)c1ccc(C(=O)Nc2nnc(-c3ccco3)o2)cc1	?	-30.6%	?	31.2%	-24.1	nt
COc1ccc(OC)c(NC(=O)c2cccc(Cn3cc(Br)c([N+](=O)[O-])n3)c2)c1	2.51µM*	-27.1%	-2.8%	-6.6%	1.6	-11.1%
O=C(NCCc1nc2ccccc2n1Cc1ccc(Cl)cc1Cl)c1ccco1	-30.1%[59 µM]	?	nt	6.4%	nt	?
CCOC(=O)c1cnc(SCC(=O)Nc2cc(OC)ccc2OC)nc1N	-27.6%[59 µM]	-33.6%	-21.5%	27.4%	-2.5	?
c1ccc(-c2ccc(-c3nc(-c4ccccn4)no3)cc2)cc1	7.7%[12.7 µM]	-2.5%	-0.2%	76.5%	nt	11.4%
O=C(NCc1ccc(F)cc1)C(=O)Nc1ccc2nc3n(c(=O)c2c1)CCCCC3	-0.5%[59 µM]	0.7%	nt	34.7%	nt	-1.1%
COc1ccc(CCNCC(=O)Nc2ccccc2C(F)(F)F)cc1	2.51µM*	3.16µM*	26.7µM*	?	-11.5	50.1µM*
C=CCN1C=CC(=CC=C(C#N)C#N)C=C1	?	-11.8%	90.6%	11.2%	-6.2	-37.2%
COc1cccc(NC(=O)Cn2c(=O)n(CCCCC(=O)NCc3ccccc3Cl)c(=O)c3ccccc32)c1	5.3%[59 µM]	0.0%	nt	24.0%	nt	1.0%
COc1ccc(C(=O)N2CCNC(=O)C2)cc1S(=O)(=O)Nc1ccc(Br)cc1	13.0%[59 µM]	-17.4%	-11.6%	3.8%	-5.2	7.0%
O=C(COc1cc2oc(=O)c3c(c2cc1Cl)CCC3)NCc1ccncc1	2.0%	-9.3%	-3.6%	52.5%	-0.6	-26.4%
COc1cccc(CSc2nc3ccncc3n2CC(=O)Nc2ccc(OC)c(OC)c2OC)c1	?	-33.6%	nt	50.8%	nt	-1.9%
O=c1[nH]c(/C=C\c2ccc(O)cc2)nc(O)c1[N+](=O)[O-]	70.8µM*	-0.3%	4.3%	48.0%	-89.4*	-25.7%
